Experimental data: PubChem BioAssay (NCI)
About 83,000 compounds went through this panel and 20% of them were active in at least one assay; those are over-represented in the sample as a whole.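 Percent growth is the endpoint: 0 to 100 indicates growth inhibition (40 means 60% inhibition), 0 means no net growth, and negative values indicate cell death.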 A number with no mark means an inactive call. Active and inactive are the calls of the source. Rule for the calls: active = growth percent below 10; inactive = the rest.

Experiments:
Test in all cases: NCI-60 one-dose screen, 48 h (100 = growth as untreated, 0 = no growth, -100 = all killed)
Details in all cases: 10 µM
SR leukemia = test system: SR leukemia
RPMI-8226 leukemia = test system: RPMI-8226 leukemia
OVCAR-5 ovarian = test system: OVCAR-5 ovarian
OVCAR-4 ovarian = test system: OVCAR-4 ovarian
SK-OV-3 ovarian = test system: SK-OV-3 ovarian
IGROV1 ovarian = test system: IGROV1 ovarian
OVCAR-3 ovarian = test system: OVCAR-3 ovarian
HS 578T breast = test system: HS 578T breast
NCI/ADR-RES ovarian = test system: NCI/ADR-RES ovarian
OVCAR-8 ovarian = test system: OVCAR-8 ovarian

| Structure (SMILES) | growth (SR leukemia) | growth (RPMI-8226 leukemia) | growth (OVCAR-5 ovarian) [%] | growth (OVCAR-4 ovarian) | growth (SK-OV-3 ovarian) [%] | growth (IGROV1 ovarian) [%] | growth (OVCAR-3 ovarian) | growth (HS 578T breast) | growth (NCI/ADR-RES ovarian) | growth (OVCAR-8 ovarian) [%] |
| --- | --- | --- | --- | --- | --- | --- | --- | --- | --- | --- |
| COc1ccc(/C(=N\N)C(=O)c2ccccc2)cc1 (tested in a mixture with another compound) | 111% | 90% | 96.7 | 95.9% | 97.7 | 107 | 102% | 97.1% | 102% |  |
| COc1ccc(/C=C2\CCCC3C2=Nc2ccccc2NC3c2ccc(OC)cc2)cc1 (stereo not drawn) | 53.9% | 25.7% | 127 | 77.5% | 89.3 | 96.6 | 86.8% | 87.6% | 86.2% |  |
| COc1ccc(C2=Cn3c(CCC(=O)c4nc5ccccc5[nH]4)nnc3SC2)cc1 | 18.9% | 61.7% | 116 |  | 120 | 91.6 |  | 92.8% | 105% | 120 |
| COc1ccc2c(c1)CC=C1[C@@H]2CC[C@]2(C)C(=O)/C(=N/O)C[C@@H]12 | 74.6% | 83.8% | 86.1 |  | 116 |  |  | 90.3% | 90.3% | 102 |
| COc1ccc(/C=c2\sc3n(c2=O)C(c2cc(OC)c(OC)c(OC)c2)C=C(c2ccc(OC)c(OC)c2)N=3)cc1OC (stereo not drawn) | 91.5% | 63.7% |  |  | 108 |  | 103% | 90.8% | 97.5% | 98.8 |
| NC1=CC(=O)C(=O)c2cccnc21 | 86% | 73.8% | 101 | 91.8% | 93.9 | 76.7 | 84% | 77.5% | 82.7% |  |
| COc1cc(C2CC(c3ccc4c(c3)OCO4)=NN2c2ccccc2)cc(OC)c1OC (stereo not drawn) | 71.9% | 75.7% |  |  | 107 |  |  | 93.6% | 77.7% | 99.3 |
| Cc1ccc(C(C)C)c(O)c1NC(=O)OC(C)C | 115% | 102% |  |  | 106 |  | 104% | 95.8% | 98.3% | 95.7 |
| O=[N+]([O-])c1ccc2ncccc2c1Cl | 7.28% (active) | 38.7% | 85.3 | 90.2% | 63.6 |  | 40.7% | 67% | 29.2% |  |
| Clc1ccc(Cc2ccncc2)cc1 | 97.6% | 109% |  |  | 113 |  | 110% | 105% | 108% | 99 |
| Cc1ccc(/C=C2/C(=O)N(C)c3ccc(S(=O)(=O)Nc4ccc(C(C)(C)C)cc4)cc32)s1 | 57.9% | 55.6% | 73 | 44.4% | 89.6 | 70.8 | 88.3% | 88.7% | 55.8% |  |
| COc1cc(-c2nn(-c3cccc(NC(=O)CN4CCOCC4)c3)cc2-c2cccnc2)ccc1Cl | 37.3% | 60.5% | 108 | 101% | 95.8 | 79.6 | 77.2% | 76.3% | 59% |  |
| COC(=O)c1cc2oc(/C=C3/SC(=S)N(N)C3=O)cc2n1Cc1ccccc1 | 20.8% | -4.46% (active) | 72.6 | 51% | 98.2 |  | 55% | -27.4% (active) | 52.5% |  |
| COc1cc(C(=O)/C=C/c2c[nH]c3ccccc23)cc(OC)c1OC | 14.3% | 10.3% | 55.7 | 49.4% | 17.7 | 27.7 |  | 49.9% | 9.93% (active) |  |
| CC(=O)C1CCC2C3CC=C4CC(SC(=N)N)CCC4(C)C3CCC12C (stereo not drawn) | -36% (active) | -7.56% (active) | 80.4 | 50.1% | 75 | 35.7 | 63.1% | 72.6% | 38.2% |  |
| Cc1cc(CSc2ccccc2C(=O)N2CC=C(c3ccccc3)CC2)on1 | 85.3% | 84.9% | 87.3 | 89.2% | 107 | 92.2 | 107% | 100% | 90.7% |  |
| CCC(=O)OC1CCC2C3CCC(=O)OC3C(C)(CCC(=O)O)CC12C (stereo not drawn) | -21.1% (active) | 6.49% (active) | 59 | 65.8% | 51.6 | 25.4 | 5.37% (active) | -28.7% (active) | 15.8% |  |
| Nc1cc(Br)c(-c2nn3c(CCC(=O)c4nc5ccccc5[nH]4)nnc3s2)c(Br)c1 | 88.1% | 85.1% | 122 |  | 113 | 101 | 105% | 90% | 97.3% | 96.5 |
| OC(CCN1CCCC1)(c1ccccc1)C1CCCCC1 (stereo not drawn) | 123% | 114% |  | 104% | 120 |  | 105% | 103% | 105% | 104 |
| CCOC(=O)CN(c1sc(C)c(C)c1C(=O)OCC)S(=O)(=O)c1ccc(C)cc1 | 96.9% | 98.2% | 107 |  | 87.1 | 111 |  | 95.9% | 88% | 105 |
| CC(C)(C)c1ccc(S(=O)(=O)N[C@H]2CC[C@H]3[C@@H]4CCc5cc(OS(=O)(=O)O)ccc5[C@H]4CC[C@]23C)cc1 | 20.7% | 34.1% | 87.3 | 53.4% | 82.1 | 41.4 | 34.1% | 66.5% | 47.3% |  |
| CC(=O)OC/C=C(/C)C[P+](c1ccccc1)(c1ccccc1)c1ccccc1 | 64.9% | 0.0221% (active) | 81.4 | 85.8% | 94.7 | 83.5 | 62.9% | 87.9% | 90.3% |  |
| Nc1ccn(Cc2nnc(CCC(=O)c3nc4ccccc4[nH]3)o2)c(=O)n1 | 14.9% | 73.1% | 98 |  | 98.7 | 65.3 |  | 81.3% | 86.1% |  |
| CC(=O)O[C@@]12CO[C@@H]1C[C@H](O)[C@@]1(C)C(=O)[C@H](O)C3=C(C)[C@@H](OC(=O)[C@H](O)[C@@H](NC(=O)OC(C)(C)C)c4ccccc4)C[C@@](O)([C@@H](OC(=O)c4ccccc4)C12)C3(C)C (stereo partly drawn) | 11.1% | 25.4% | 40.1 | 58% | 47.3 | 39.2 | 7.26% (active) | 12.3% | -21.2% (active) |  |
| CC(C)C1=C(O)C2=C(C(=O)C1=O)[C@@]1(C)CCCC(C)(C)[C@@H]1CC2 | 48% | 55.2% | 108 |  | 95.5 |  | 61% | 85% | 39.7% | 70 |
| CCn1cc(C(=O)O)c(=O)c2cc(F)c(N3CCNCC3)cc21 | 100% | 104% |  | 111% | 113 |  | 114% | 111% | 110% | 97 |
| O=C1C=C(Nc2cccc(Br)c2)c2ccccc2C1=O | 56.8% | 63.1% | 73.1 | 77.6% | 25.7 |  | 38.9% | 38.5% | 71.1% |  |
| CN1CCN(CCCn2c(=O)c3sc4ncccc4c3n3nnc(-c4ccccc4)c23)CC1 | -38% (active) | -2.66% (active) | 59.3 | -29% (active) |  |  | -47.4% (active) | -12.2% (active) | 33.1% |  |
